Assay outcomes: PubChem BioAssay, National Center for Advancing Translational Sciences (NCATS)
Only some compounds are listed: those with a hit (about 2.3% of all), similar ones and a draw of the others.
15-hLO inh: qHTS Assay for Inhibitors of 15-hLO (15-human lipoxygenase) | Polyunsaturated fatty acid lipoxygenase ALOX15 (Homo sapiens), P16050 | purified 15hLO-1, xylenol orange hydroperoxide absorbance | Potency, µM (highest dose often 57.1 µM), most hits filed as inhibitors | 1.4% of 74,000 active | AID 887, 2007; further: nearly all actives have a fitted effect of over 55% in size
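Purified human 15hLO-1 (40 nM final) in 25 mM Hepes pH 7.5, 0.01% Triton X-100 was preincubated with compound 15 min at room temperature, then reacted 6 min with 50 uM arachidonic acid; hydroperoxide detected by Fe-XO, 573/405 nm absorbance ratio.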
ALOX15B inhib: qHTS Assay for Inhibitors of 15-hLO-2 (15-human lipoxygenase 2); Polyunsaturated fatty acid lipoxygenase ALOX15B (Homo sapiens), O15296; purified 15hLO-2, xylenol orange hydroperoxide absorbance; Potency, µM (top dose mostly 57.1 µM), most hits filed as inhibitors; 0.56% of 110,000 active; AID 881, 2007; further: nearly all actives have a fitted effect of over 60% in size
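Screening format was qHTS against 50 nM purified 15hLO-2 in Hepes pH 7.5 with detergent. Activity follows hydroperoxide formation from 45 uM arachidonic acid, measured as 573:405 nm absorbance ratio of the ferric-xylenol orange complex.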
Tau filament bind: qHTS Assay for Tau Filament Binding | 2% of 71,000 active | Microtubule-associated protein tau (Homo sapiens), P10636 | Potency, µM (top dose mostly 57.1 µM) | AID 596, 2007 | recombinant tau filaments, thioflavin S fluorescence, 15 h; filaments grown with octadecylsulfate alongside compound;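 further: actives lower thioflavin S fluorescence by blocking filaments or displacing dye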
Target sequence (P10636 whole entry, looked up): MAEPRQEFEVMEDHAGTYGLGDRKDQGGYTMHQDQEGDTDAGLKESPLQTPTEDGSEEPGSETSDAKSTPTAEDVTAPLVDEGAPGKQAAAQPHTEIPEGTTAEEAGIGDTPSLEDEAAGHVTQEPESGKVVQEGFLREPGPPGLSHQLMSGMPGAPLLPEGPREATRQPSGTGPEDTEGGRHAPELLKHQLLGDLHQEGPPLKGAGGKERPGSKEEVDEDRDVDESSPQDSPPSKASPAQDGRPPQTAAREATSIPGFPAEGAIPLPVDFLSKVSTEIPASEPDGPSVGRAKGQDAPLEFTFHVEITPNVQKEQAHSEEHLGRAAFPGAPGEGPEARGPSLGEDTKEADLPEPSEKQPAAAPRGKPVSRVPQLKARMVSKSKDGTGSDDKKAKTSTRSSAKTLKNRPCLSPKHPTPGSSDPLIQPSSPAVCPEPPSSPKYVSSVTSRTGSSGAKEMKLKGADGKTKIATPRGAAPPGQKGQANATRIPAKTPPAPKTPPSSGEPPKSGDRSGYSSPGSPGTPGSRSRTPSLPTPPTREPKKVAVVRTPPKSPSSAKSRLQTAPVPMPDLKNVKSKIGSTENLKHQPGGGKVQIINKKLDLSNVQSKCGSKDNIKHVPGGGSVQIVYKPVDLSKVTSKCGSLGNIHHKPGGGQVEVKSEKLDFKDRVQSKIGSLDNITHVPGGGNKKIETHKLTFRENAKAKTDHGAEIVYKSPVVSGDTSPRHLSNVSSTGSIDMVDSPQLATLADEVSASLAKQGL
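ThS-based fibril read: tau 1 uM final, inducer ODS 30 uM final, 37 C for 15 h, ex 450/em 510 nm.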
UbGFP stabilizer: Ubiquitin-GFP Assay; 67,000 tested, under 10 active; Potency, µM (titrated, usually from 45.9 µM), actives largely listed as activators; Ubiquitin-GFP reporter cells, proteasome inhibition, GFP fluorescence; response scale: untreated = 0%, 10 µM MG-132 = 100%; AID 526, 2006; active means well fitted activation curve with a large enough effect, not every such curve was filed as active; inconclusive means small, poorly fitted or top-dose-only effect, or another doubt; inactive means no such curve, though single readings can be large or run the other way
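U2OS cells stably expressing ubiquitin(G76V)-GFP, seeded overnight in 0.5% FBS medium, were exposed to compounds (qHTS, 46 uM to 2.9 nM) for 4 hr at 37 °C. GFP-positive cells were counted by laser cytometry (488 ex/515 em), normalized between basal and 10 uM MG-132.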
HBB splicing: qHTS Assay for Modulators of Hemoglobin Beta Chain Splicing; HBB splicing reporter cell assay, activation; EGFP reporter with mutant IVS2-654 intron; response scale: normalised to 500 nM splice-correcting PNA; 0.06% of 65,000 active; AID 925, 2007; Potency, µM (doses to about 46.1 µM), usual class: activators
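Compounds were applied for 2 days to HeLa EGFP-654 cells, 500/well in Optimem with 2% FCS. The reporter's EGFP is disrupted by mis-splicing of beta-globin intron IVS2-654. Readout: summed well GFP fluorescence from 488 nm laser scanning; reference was 500 nM antisense […] 654 PNA.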
Epigenetic mod: qHTS Assay for Epigenetic Modulators; mouse C127i GFP locus derepression, cytometry, 30 h; Potency, µM (top dose mostly 46.1 µM); 0.09% of 68,000 active; AID 597, 2007
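Murine C127i mammary cells carrying a silenced, stably integrated CMV-driven GFP reporter were treated with compound for 30 hours at 37 C. After PBS washes, GFP-positive cells were counted by laser-scanning microplate cytometry.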
Of the large screens only hits and unclear results are named; the others gave an inactive call; ! = not active in a repeat. Unless noted, the call rests on the fitted dose curve; in most records, active means well fitted curve in the direction sought with a large enough effect; inconclusive means small, poorly fitted or top-dose-only effect, or another doubt; inactive means no such curve, though single readings can be large; an effect the other way counts as inactive or inconclusive.

CCN1CCN(c2cc(C)c3cc(NC(=O)Cc4ccc(OC)c(OC)c4)ccc3n2)CC1	15-hLO inh inconclusive
O=C(NC1CCCC1)C(c1ccsc1)N(Cc1ccco1)C(=O)Cc1cccs1 (centres undefined)	15-hLO inh 0.4µM, Tau filament bind 16µM (no result: HBB splicing)
Cc1cc(C)c(/C=C2/C(=O)Nc3ccccc32)[nH]1	15-hLO inh inconclusive, ALOX15B inhib inconclusive, Tau filament bind 1µM, HBB splicing 32µM
Clc1cc2c(c(CSC3=NCN(CC4CC4)CN3)c1)OCOC2	none
Cc1cc(C(=O)Nc2sc3c(c2C#N)CCC(C)C3)cs1 (centres undefined)	none
CCOc1cc(/C=N/NC(=O)COc2ccc(C)cc2)ccc1OC(=O)c1cccs1	none (no result: 15-hLO inh, Tau filament bind, UbGFP stabilizer, HBB splicing, Epigenetic mod)
CCN1CCN(c2cc(C)c3cc(NC(=O)c4cnccn4)ccc3n2)CC1	Tau filament bind 10µM
O=c1c2cc(Cl)ccc2oc2nc3n(c(=O)c12)CCCS3	Tau filament bind 13µM
CC1=CC(C#N)(C#N)C(C#N)(C#N)C(c2ccccc2)N1 (centres undefined)	none
Cc1cccnc1NC(=S)NC(=O)c1cccs1	none (no result: 15-hLO inh, Tau filament bind, UbGFP stabilizer, HBB splicing, Epigenetic mod)
O=C(NC1CCCC1)C(c1ccsc1)N(Cc1ccccc1)C(=O)Cc1cccs1 (centres undefined)	none (no result: 15-hLO inh, Tau filament bind, UbGFP stabilizer, HBB splicing, Epigenetic mod)
Cc1c(C(=O)NC(=S)Nc2ccc(NC(=O)c3cccs3)cc2)oc2ccccc12	ALOX15B inhib 7.9µM (no result: 15-hLO inh, Tau filament bind, UbGFP stabilizer, HBB splicing, Epigenetic mod)
N#CC1=C(C2CC2)CC(c2ccccc2)C(C#N)=C1N (centres undefined)	15-hLO inh inconclusive
COc1ccc(O)c(C(=O)CC(=O)c2ccc(F)cc2)c1	15-hLO inh inconclusive
OCc1c[nH]c2ccccc12	none (no result: UbGFP stabilizer, Epigenetic mod)
COc1ccc(-c2cc(C(=O)N/N=C/c3ccc(OC)c(OC)c3)[nH]n2)cc1	none (no result: ALOX15B inhib, Tau filament bind, UbGFP stabilizer, HBB splicing, Epigenetic mod)
CN(C)CCCN1c2ccccc2Sc2ccc3ccccc3c21	Tau filament bind 2.5µM
COC(=O)C1=C(C)NC(C)=C(C(=O)OCCN(C)Cc2ccccc2)[C@@H]1c1cccc([N+](=O)[O-])c1	Tau filament bind 32µM
CCNc1ncc2nc(-c3cn(C)c4ccccc34)c(=O)n(-c3ccccc3)c2n1	Epigenetic mod inconclusive
O=c1c(-c2ccc(F)cc2)nc2cnc(N3CCNCC3)nc2n1Cc1ccc(F)cc1	Tau filament bind inconclusive
O=C(O)C1CC2(C1)CC(C(=O)O)C2 (centres undefined)	none
CC(C)C12CC[C@@]3(CC[C@H]4[C@@](C)(CCC[C@]4(C)C(=O)O)[C@@H]3C1)[C@@H](CN)C2	none
Cc1ccc(O)c(C(=O)CC(=O)c2cccc(F)c2)c1	Tau filament bind 2µM
N#Cc1c(-c2ccc(Cl)cc2)nc2n(c1=O)CCCS2	none (no result: 15-hLO inh, Tau filament bind, UbGFP stabilizer, HBB splicing, Epigenetic mod)
N#CC1=C(N)SC2(CCCCC2)SC1c1ccccc1 (centres undefined)	15-hLO inh 25µM, ALOX15B inhib inconclusive, Tau filament bind 20µM
O=C(O)CC[C@@H](NC(=O)c1ccccc1C(=O)O)C(=O)O	none
CC1CCC(C(C)C)C2=C1C(C#N)(C#N)C(C#N)(C#N)C(c1ccccc1)N2 (centres undefined)	ALOX15B inhib 10µM (no result: 15-hLO inh, Tau filament bind, UbGFP stabilizer, HBB splicing, Epigenetic mod)
Cc1cc(N)n2ncc(-c3cccc(Br)c3)c2n1	Tau filament bind 1.6µM
O=C(CC(=O)c1cc(Cl)ccc1O)c1ccccc1	15-hLO inh inconclusive, Tau filament bind 25µM
COc1ccc2[nH]c(=O)c(CN(Cc3nnnn3Cc3ccc(F)cc3)CC3CCCO3)cc2c1 (centres undefined)	15-hLO inh 25µM (no result: HBB splicing)
Cc1ccc(S(=O)(=O)O[C@@H]2[C@H]([C@@H]3COC(C)(C)O3)O[C@H]3OC(C)(C)O[C@@H]32)cc1	none
CCn1c(Cc2ccccc2)nnc1SCC(=O)Nc1nc2ccccc2s1	15-hLO inh 25µM
OC[C@H](CCc1c[nH]c2ccccc12)c1c[nH]c2ccccc12	15-hLO inh 3.2µM
CCOc1cc(/C=C2\C(=O)N(c3ccc(C(N)=O)cc3)N=C2C)ccc1OC(=O)c1cccs1	ALOX15B inhib 5µM (no result: 15-hLO inh, Tau filament bind, UbGFP stabilizer, HBB splicing, Epigenetic mod)
CC(C)(C)c1cc(CN2CCCC(O)C2)c(O)c(C(C)(C)C)c1 (centres undefined)	Tau filament bind 5µM
O=C1c2ccccc2C(=O)c2c(NC3CCCCC3)ccc(Nc3ccc(S(=O)(=O)O)cc3)c21	Tau filament bind 3.2µM
COCCOC(=O)C1=C(C)NC(C)=C(C(=O)OC(C)C)[C@@H]1c1cccc([N+](=O)[O-])c1	Tau filament bind 32µM!
Cc1ccccc1C(=O)NC(=S)Nc1sc2c(c1C#N)CCC(C)C2 (centres undefined)	ALOX15B inhib 25µM (no result: 15-hLO inh, Tau filament bind, UbGFP stabilizer, HBB splicing, Epigenetic mod)
Cc1cccc(C(=O)CC(=O)c2cc(Cl)ccc2O)c1	none (no result: 15-hLO inh, Tau filament bind, UbGFP stabilizer, HBB splicing, Epigenetic mod)
CN(C)CCCN1c2ccccc2Sc2ccc(Cl)cc21	Tau filament bind 5µM
COc1ccc(CNc2ccnc(-c3ccccc3CN(C)C)n2)c(OC)c1	none
NC=O	none (no result: UbGFP stabilizer, Epigenetic mod)
N#CCCSC(=S)[C@H]1CCCC1=N	none
